# Laboratory results published in the supplement of paper PMC11417369.
# ± gives the standard deviation of the averaged measurements. Over roughly 25,000 sequences, “ln(normalized median fluorescence intensity)” has its median near 10; the highest 2% begin near 12. Only a selection was taken, and the highest values are over-represented in it overall.
# Tested on: PfAP2-G AP2 domain (GST-tagged)
# Test: gcPBM binding intensity (ln(normalized median fluorescence intensity)); higher = stronger DNA binding
# Procedure, shortened: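 Alexa488 anti-GST antibody, scanned at 488 nm, detected GST-tagged P. falciparum DNA-binding domains that had been expressed in E. coli and incubated for 1 h on an Agilent 4 × 180k array. The array carried primer-extended double-stranded 36-bp intergenic genomic probes and negative controls. Binding intensity is the highest Masliner-normalised natural-log median intensity across replicate spots of either orientation of each probe.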
row,Sequence,gcPBM binding intensity (ln)
1,TGCTATAATTTATATACACACAAATATATACGCATA [CACACA_site4096],10 ± 0.14
2,ATACGAAGTACGTACACACACTTATATGTTACTAAA [CACACA_site7812],11.7 ± 1
3,CTTTTAATTATAAAATGTACTTAAAAATAATAATAC [XGTACX_site635],11.1 ± 0.88
4,TTTTCAATATATATTTGTACTTTATTTTATGATATT [GTGCAC_negctrl_site732],11.2 ± 0.75
5,TATGTATATTTTTTTGTGCACATATATATATATATA,10.4 ± 0.35
6,TACACAAAACATAAAAGTACATAATAATAAAGTTAA [XGTACX_site8872],11.3 ± 0.6
7,ACGGGCGACACATAAGTGCGCAAAAAAAAAAAAATA [GTGCAC_site9688],10.4 ± 0.46
8,ATAAATCATAAGGAGAGTACATAAATAAAATAATCA [XGTACX_site8825],11.2 ± 0.71
9,AAAAAAAAGAAAAACACACACATATATATATATAAT [CACACA_site4707],9.72 ± 0.042
10,ATTTGGCATAAACACACACACACACCCACCCACATA [CACACA_site8096],10.6 ± 0.38
11,ATATATACTATAATAGTGCATTAAAAAAGTAAAAAT,10.2 ± 0.25
12,TTTTATTTACACAGTGGTACTATTAAAAATTAATGA [XGTACX_site6737],11 ± 0.7
13,TGCACAAAGTTATGCACACACCTAAAATTAATTTTT [CACACA_site7385],10.05 ± 0.071
14,ATATAAATATAAACATGTACATATATATATATATAT [XGTACX_site2824],11.1 ± 0.69
15,ATAAGGAAGGGATGCACACAAAAGGGTACATAAGAA [CACACA_site4006],11.4 ± 0.71
16,TTTTTTTTGCGTACAGTGCAAATTTATTTACTATTC,11.7 ± 1.1
17,TAATTTATAAATAATTGTACATAGTTTATTTAGATT [XGTACX_site4599],10.9 ± 0.43
18,GTAAACAATTATGAACGTACATAAAATAAATGAACA [XGTACX_site7159],11.3 ± 0.85
19,ATATATATAATTTAAAGTACATATTTAAGAATGAAA [XGTACX_site2238],11.1 ± 0.67
20,ATGTAAATACATATATGTACACAAATATATATATAT [XGTACX_site3537],11.6 ± 1.1
21,AATGAATATTAAAGGAGTACACATAATAAGTAAGAA [XGTACX_site7354],11.7 ± 0.99
22,AATGTACACGCACCCACACACAAACAAATATAAATA [CACACA_site7319],11.4 ± 1
23,AAACGATTAATGTGTACACACATAGTTATAAACATA [CACACA_site7073],11.7 ± 1.2
24,AAGGGGAAAAAAAAAAGTACACAAACATAGGATAAT [XGTACX_site377],11.7 ± 1
25,AAAAAAAAAAAAAAAAGTACATATGCTCAAGAGATG [XGTACX_site3783],11.5 ± 0.82

row,Sequence,gcPBM binding intensity (ln)
1,ACATATAAAATGTATACACACAAATATTACATATAT [CACACA_site1472],10.1 ± 0.11
2,ATAATATAATAAACGTGTACACAATTAAATTATTAT [XGTACX_site3491],11.8 ± 0.76
3,AAAGAAAAAAAAAAAAGTACATAAATATAAAAAGAA [XGTACX_site6753],11.5 ± 0.89
4,AATGGAAAAATAGGCACACACACATAAATACAGATA [CACACA_site4844],10.3 ± 0.18
5,TTTATATGTTTTAAGTGTACACATATAATGTATTTT [XGTACX_site3069],11.6 ± 0.91
6,ATAACTTTATTTTCCTGTACACACATTTGACATATT [XGTACX_site7192],11.4 ± 0.73
7,TTGTAATTATTAAACACACACAAAATATATATAATA [CACACA_site2523],10.3 ± 0.18
8,ATATGTATGAAGTGTACACATATATTGTATTTTCTT [CACACA_site5503],11.7 ± 0.91
9,GCTTTTAAAATAATTGGTACACATGTATAAATTCAA [XGTACX_site2327],11.1 ± 0.69
10,TTATAAAACACAAAATGTACAAAAAATTATAATTAA [XGTACX_site6859],10.7 ± 0.33
11,GGGGGCTTTTATAAAAGTACAAAATGAATAAAAATT [XGTACX_site2393],11.4 ± 0.97
12,ATATGTATTAAGTGTACACATATAATGGGTTTTCTT [CACACA_site5328],11.6 ± 0.73
13,TTTTTATTTTTGTAGTGTACTTTATTTTTTTTGTTT [XGTACX_site8887],11.6 ± 0.91
14,TAAACATATAAAAAGGGTACACATTAAACATAGTAT [XGTACX_site7096],11.3 ± 0.79
15,CGTTACACAAAAATATGTACATATATACATATATAT [XGTACX_site4631],11.1 ± 0.64
16,TTTATTTTTCCATATGCACACACACCGTATATATAA [CACACA_site8293],10.3 ± 0.16
17,TAATGTATGAAATAAACACACAAGTAAGTACATAAA [CACACA_site2451],11.6 ± 0.98
18,TTAATACCCAGACACACACACACAAAATAAAATACA [CACACA_site7968],10.2 ± 0.4
19,TTACATATTATACGAAGTACGTACAAATACTTATAT [XGTACX_site8598],11.7 ± 0.81
20,AAATGAAATAAATGTAGTACACATATACAATATATA [XGTACX_site6951],11.7 ± 1.1
21,ATATGTATTAAGTGTACACATATAATGGGTTTGTTA [CACACA_site5682],11.7 ± 0.95
22,TTAGCTACACGCTAATGTACACAAATACAAAGAAAA [XGTACX_site3993],11.4 ± 0.71
23,TACAAAATAACTAGCACACATATGTATAAACATATA [CACACA_site5948],10.1 ± 0.17
24,AGAAAAAAAAAAAGTACACACATATAATATATATAT [CACACA_site2973],11.6 ± 1.2
